Records with an inconclusive call do not appear. A call without a number means that no potency is given here. Activity calls are given as the source filed them. Calls come from the whole dose curve; as a rule, active = well fitted curve in the direction sought with a large enough effect; inconclusive = small, poorly fitted or top-dose-only effect, or another doubt; inactive = no such curve, though single readings can be large or run the other way.

In PubChem BioAssay AID1845224 (National Center for Advancing Translational Sciences (NCATS), 2023) one finds activity change, negative = inhibition and Potency data, which are given here for 14 compounds.

The test system of the test is NanoLuc luciferase (engineered Oplophorus gracilirostris luciferase). Briefly: Confirmatory Nanoluciferase (NLuc) qHTS assay for identification of artifact compounds. Conditions: secreted NLuc in S16 cell medium, luminescence, 5 min; series mostly up to 39 µM. The method in brief: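 Conditioned medium from NLuc-expressing S16 cells (diluted 1:55) was incubated with compounds for 15 min at room temperature. Nano-Glo substrate (1:100) was then added, and luminescence was read after 5 min.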
In the case of `CC(C)C[C@H](NC(=O)[C@H](Cc1ccccc1)NC(=O)CNC(=O)CNC(=O)[C@@H](N)Cc1ccc(O)cc1)C(=O)N[C@@H](CCCN=C(N)N)C(=O)N[C@@H](CCCN=C(N)N)C(=O)N[C@@H](CCC(N)=O)C(=O)N[C@@H](Cc1ccccc1)C(=O)N[C@@H](CCCCN)C(=O)N[C@H](C(=O)N[C@H](C(=O)N[C@H](C(=O)O)[C@@H](C)O)C(C)C)C(C)C`, the activity change, negative = inhibition was 9.86% [at 4.32 µM] (inactive).
Regarding `O=C(O)c1sc2c(c1-c1nc3ccccc3s1)CCNC2`, the Potency result is “inactive”.
With `C[C@]12C[C@H](O)[C@H]3[C@@H](CCC4=CC(=O)CC[C@@]43C)[C@@H]1CC[C@@H]2C(=O)CO`, the Potency entry is “inactive”.
For the compound `CN(C)c1ccc(CNC(=O)c2ccc3c(c2)N(C)C(=O)C2CCCCN32)cc1` (centres undefined), the Potency entry is “inactive”.
On the same count and under the same terms, the result for `CC(=O)Nc1cc(-c2ccccc2)nn1Cc1cccc(Cl)c1` reads “inactive”; that for `COc1ccccc1CNC(=O)c1nn(-c2ccc(C)cc2)c(=O)c2c1c1ccccc1n2C`, “inactive”.
For `O=C(Nc1cc(-c2ccc(F)c(F)c2)no1)c1ccccc1F`, the Potency result was “inactive”.
For `COC(=O)C1=C[C@@H](C(=O)OC)C2C3=C(C(=O)[C@]2(C)NC(=O)c2ccccc2)[C@H](C)n2c(=O)n(C)c(=O)n2[C@@H]3C1` (some centres undefined), the Potency result is “inactive”.
On to `CCC(C(=O)NCc1cc(OC)ccc1OC)n1nc(C)c2sc3ccccc3c2c1=O` (centres undefined), for which the Potency result is “inactive”.
`CCOc1ccc(-c2cc(NC(=O)Nc3ccccc3Cl)c(C(=O)OC)s2)cc1`: the Potency entry was “inactive”.
`COc1ccc(OCc2nnc(-c3ccccc3)o2)cc1`: the Potency entry is “inactive”.
Consider `O=C(Nc1ccc(Cl)c(Cl)c1)Nc1ncc(-c2ccncc2)s1`, for which the Potency entry is “inactive”.
On to `CC1CCN(c2ccc(-c3cccc(NS(=O)(=O)c4ccc(F)cc4F)c3)nn2)CC1`, for which the Potency entry is “inactive”.
`COc1ccc(C2=Nn3c(nnc3-c3cccc(OC)c3)SC2)cc1`: the Potency result is “inactive”.
